Biological target: AMP-activated protein kinase, AMPK (Homo sapiens) (UniProt P54646+O43741+P54619+Q9UGJ0+Q9Y478+Q13131+Q9UGI9)
Test: AMP-dependent Kinase enzyme assay. An in vitro enzyme assay that detects ADP turnover that is directly proportional to AMPK activity. This uses naive AMPK that is activated during the assay with MK-8722
Type: functional
Parameters: scale not given: direction of the effect not stated beside the values
Conditions: 30 µM

SMILES | Percent Effect
CCc1nc(C)c(C(=O)N[C@@H]2c3ccccc3C[C@@H]2O)o1 | 15.9%
Cc1cc(C)n(CC2CCN(CC(O)COc3ccccc3)CC2)n1 (stereo not given) | 2.9%
COc1ccc2c(c1)OCC(C(=O)NCc1nc3c(s1)CCCC3)C2 (stereo not given) | 8.94%
CC(NC(=O)N1CCCN(C)CC1)c1ccc2c(c1)OCCO2 (stereo not given) | 3.15%
CCOc1ccccc1C(C(=O)O)N(C)Cc1cc(C)[nH]n1 (stereo not given) | 5.49%
Cc1nn(C)c2nc(N3CCCCC3c3ccc(F)cc3)sc12 (stereo not given) | 3.9%
COc1ccc(-c2cc(C3CC3)c(C#N)c(N)n2)cc1F | 9.02%
CN(C)c1nccnc1C1CCN(C(=O)C2(C)CCCCN2C)CC1 (stereo not given) | 9.26%
O=C(Nc1ccccn1)c1ccc(F)c(S(=O)(=O)NC2CC2)c1 | 1.7%
CN(CCCO)C(=O)c1ccc2c(c1)nc(N1CC[C@H](O)C1)n2C | 6.47%
O=C(Nc1ccc(Br)cc1F)c1ccc(N2CCCCC2)nn1 | 1.92%
O=C(CCc1nc(-c2ccsc2)no1)NCC1CCN(C2CC2)C1 (stereo not given) | 1.07%
Cn1cc(CCCN2CCCC(c3cc(C(F)(F)F)[nH]n3)C2)cn1 (stereo not given) | -0.434%
CC1(C)Cc2nc(C(C)(C)C)ncc2C(NC(=O)CN)C1 (stereo not given) | -5.88%
COCCN(Cc1ccccn1)C(=O)Nc1cccnc1-n1cccn1 | -0.778%
CCc1ccsc1C(=O)NC(C#N)CC(C)C (stereo not given) | -7.05%
CCc1ccc(C(=O)NC[C@H]2CCCN2C(=O)c2ccc(CC)o2)o1 | -0.868%
Cc1cc(C(=O)N(C)C2CCS(=O)(=O)C2)c2ccc(F)cc2n1 (stereo not given) | -7.82%
Cc1ccc(C)c(CC(=O)NC2CCCS(=O)(=O)C2)c1 (stereo not given) | -5.26%
CCn1nc(C)c(C(C)Nc2cc(C3CCNCC3)nc(C)n2)c1C (stereo not given) | 0.304%
COCCc1noc(CN2CCN(c3ccc(OC)cc3)C(=O)C2C)n1 (stereo not given) | 4.12%
COc1ccc(C2CCN(S(=O)(=O)CCCC#N)CC2)cc1 | -2.21%
CN1CC2(CCN(C(=O)CCCOCc3ccccc3)C2)OC1=O (stereo not given) | 9.85%
COCc1nn(Cc2ccc(Cl)s2)c(=O)o1 | 6.29%
Cn1cnc(S(=O)(=O)N2CCCC2c2ccnc3nccn23)c1 (stereo not given) | 0.76%
CC(NC(=O)NC1CCN(Cc2ccncc2)CC1)c1ccccc1F (stereo not given) | -3.35%
COc1c(F)cc(NC(=O)N2CCC(CSC)C2)cc1F (stereo not given) | 2.71%
N[C@H]1CN(S(=O)(=O)Cc2ccccc2)C[C@@H]1C1CC1 | -5.29%

SMILES | Percent Effect
CCC(=O)NCCc1cc2nc(-c3ccncc3)ccn2n1 | 18.1%
COC(=O)C1CN(Cc2ccn(-c3ccc(F)cc3)n2)CCO1 (stereo not given) | -6.99%
COCCN1CCCC(c2nccnc2-c2cccc(Cl)c2)C1 (stereo not given) | -11.9%
CC(CN1CCOC1=O)NC(=O)c1cccc(Cl)c1Cl (stereo not given) | 10%
CC(C)N(C(=O)Cn1cc(Cl)cn1)c1ccccc1 | -3.03%
O=C(CCC(=O)N1CCNC(=O)C1c1cccc(F)c1)NC1CCCC1 (stereo not given) | -9.49%
Cc1cc(C(=O)NC(C)CC(=O)c2ccco2)[nH]n1 (stereo not given) | 2.92%
C[C@@H](N)C(=O)N1CCC(c2[nH]ncc2-c2ccccc2)CC1 | -8.89%
CCN(CC)S(=O)(=O)c1ccc(NC(=O)C(C)(C)C)cc1 | 3.46%
CC(C)(CNc1cccc(Cl)c1)NC(=O)C1CCCN(CC(N)=O)C1 (stereo not given) | 40.1%
CC(C)CNC(=O)c1sccc1-n1cnnn1 | 10.8%
CCC(NC(=O)c1cnc(N(C)C)nc1C)c1ccncc1 (stereo not given) | 0.963%
Cc1cc(C)n(CC2CCN(CC(O)Cn3cccn3)CC2)n1 (stereo not given) | -0.567%
CN(Cc1nnnn1C1CC1)CC1COc2ccccc2O1 (stereo not given) | 4.32%
CCOc1ccc(NC(=O)NCCS(=O)(=O)CC)cc1C | -0.616%
Cn1ccc(C(=O)N2CCCCC2c2cc(CCO)[nH]n2)n1 (stereo not given) | 30.2%
CC(C)(C)C(NC(=O)CCCS(C)(=O)=O)c1ccc(F)cc1F (stereo not given) | 7.18%
N#Cc1c(C2CC2)cc(-c2ccc(F)c(F)c2)nc1N | 10.4%
CN1CCC(Cc2cnc(CNC(=O)Cc3cccc(F)c3)cn2)CC1 | 3.91%
O=C(COC1CCCC1)NCc1ccc(O)c(F)c1 | 8.07%
Cc1nn2cccnc2c1C(=O)NCc1ccccc1OCC1CC1 | 2.06%
CCNc1cc2c(nn1)CCN(C(=O)c1ccc(-n3cccn3)nc1)C2 | -5.94%
COc1cccc(-c2n[nH]cc2-c2nc(CN3CCCC3)no2)c1 | -4.34%
Cn1cncc1C(=O)N1CCCC(c2ccn[nH]2)C1 (stereo not given) | -5.31%
CNC(=O)CN(C)C(=O)c1ccc(-c2nc(C)cs2)cc1 | -2.2%
CCc1ncc2c(n1)CN(c1cc(NC3CC3)nc(N)n1)C2 | -118%
CCCN1CCC(NCc2cccc(CN3CCOC(C)C3)c2)CC1 (stereo not given) | -4.13%

Reference: ChEMBL document CHEMBL3988442, “University of Dundee, Small-Polar-MMV Screening Library” (2021)
